# In PubChem BioAssay (NCATS):
# Records with an inconclusive call do not appear. Entries that show only a call come without a potency. Activity calls are given as the source filed them. The call rests on the fitted dose curve; in most records, active means well fitted cell-killing curve with a large enough effect; inconclusive means small, poorly fitted or top-dose-only effect, or effect the other way; inactive means no such curve, though single readings can be large or run the other way.
# Experiment: qHTS assay to identify small molecule inhibitors of chordoma cells - UCH-1 (AID 1259355); further: nearly all actives have a fitted effect of over 55% in size
# Conditions: UCH-1 chordoma viability, CellTiter-Glo, 48 h, combination, with auranofin plus four topoisomerase inhibitors; series mostly up to 46.1 µM
# Description: NIH Chemical Genomics Center [NCGC]
# Chordoma is a rare and slow growing tumor that can occur anywhere along the spine, from the base of the skull to the tailbone. Current treatment options for chordoma is surgery and radiation therapy for those who are not candidates for surgery. But chordomas tend to return in the same location or surrounding areas of the original tumor after surgery and/or radiation. Chemotherapy can slow down the progression of the tumor. As chordoma is slow growing, the general cytotoxic agents that kill fast growing cells are ineffective, and some patients have been reported to respond to molecularly targeted drugs.
# NCATS Pharmaceutical Collection (NPC) containing approximately 3000 clinically approved and investigational drugs were used to screen at 15 concentrations in a chordoma cell lines, UCH-1, to identify small molecule compounds that can inhibit chordoma cell growth.
# NCGC Assay Protocol Summary:
# Human chordoma cell line UCH-1 was dispensed at 800 per well in 4uL of culture medium into white solid bottom 1536-well plates (Corning Life Sciences, Corning, NY) using a Multidrop Combi (Thermo Scientific, Waltham, MA) dispenser. The assay plates were incubated at 37 C and 5% CO2 for an overnight, and then 23nL of compounds dissolved in DMSO and positive control were transferred using a Pintool station (Wako, San Diego, CA). Compound treatment was followed by the addition of 1uL of the combination compounds (1uM Auranofin, 500nM each of Camptothecin, Doxorubicin, Rubitecan, and Topotecan) and assay medium to each well of the assay plates using Flying Reagent Dispenser (FRD, Aurora Discovery, San Diego, CA). The assay plates were incubated at 37 C and 5% CO2 for 48hr. Then 5uL of CellTiter-Glo reagent (Promega Corporation, Madison, WI) was added to each well of the assay plates using FRD. After 30min incubation at room temperature, the luminescence signal was quantified using a ViewLux plate reader (PerkinElmer, Shelton, CT).
# Potency means the concentration at half of the fitted maximal effect.
row,Structure (SMILES),Potency
1,O=c1[nH]c(=O)n(C2CCCO2)cc1F (stereo unspecified),inactive
2,CC(C)(C)NC(=O)[C@H]1CN(Cc2cccnc2)CCN1C[C@@H](O)C[C@@H](Cc1ccccc1)C(=O)N[C@H]1c2ccccc2C[C@H]1O,inactive
3,O=C(O)CO.[NH2-].[NH2-].[Pt+2],inactive
4,COc1c(N2C[C@@H]3CCCN[C@H]3C2)c(F)cc2c(=O)c(C(=O)O)cn(C3CC3)c12,inactive
5,Cc1nc2ccc(CN(C)c3ccc(C(=O)N[C@@H](CCC(=O)O)C(=O)O)s3)cc2c(=O)[nH]1,inactive
6,Nc1ccc(S(=O)(=O)Nc2ncccn2)cc1,inactive
7,COC(=O)C[C@](O)(CCCC(C)(C)O)C(=O)O[C@@H]1C(OC)=C[C@]23CCCN2CCc2cc4c(cc2[C@H]13)OCO4,199 nM (active)
8,CC=CC1=C(C(=O)O)N2C(=O)[C@H](NC(=O)[C@H](N)c3ccc(O)cc3)[C@@H]2SC1,inactive
9,Nc1ccn([C@@H]2CS[C@H](CO)O2)c(=O)n1,inactive
10,CN1c2cc(O)c(N=NC(N)=O)cc2CC1S(=O)(=O)O (stereo unspecified),inactive
11,COc1cc(C(=O)NS(=O)(=O)c2ccccc2C)ccc1Cc1cn(C)c2ccc(NC(=O)OC3CCCC3)cc12,inactive
